The results in this text go back to PubChem BioAssay.

Each structure is given as a SMILES string. Several values for one entry are separate records, joined by “and”; a condition that tells them apart may be missing. Equal entries are not always repeated. Activity calls are given as the source filed them.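 The calls were made as follows, unless noted: active = compounds whose cell count with miR-34 switched on is under 0.7 times the count with it off; inactive = the rest.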

As usually defined, the viability is a read-out of living cells in per cent, often relative to untreated cells.

Assay [1] can be described thus: P. berghei load reduction in hepatocytes – cell-based, HepG2, luciferase luminescence, HepG2 viability, primary screen (AID 624349; in the data active = parasite load remaining mostly below about 12%, no sharp cut-off; inactive = mostly above about 10%;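 also: 100% = mean of DMSO negative control wells on the same plate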). Conditions: P. berghei liver stage in HepG2, luciferase luminescence, concentration not given here; parasite load remaining: stronger effect = lower value; viability: measured here: HepG2 viability without parasites.
Assay [2] is described as follows: viability loss with induced miR-34 in A549 – imaging, A549 dox-inducible miR-34, nuclei and caspase counts, primary screen (AID 1347080). Conditions: A549 miR-34 inducible, Hoechst nuclei count, 48 h.
Assay [3] is described as follows: MELAS cybrid and Rieske KO viability enhancers – cell-based, MELAS cybrids, Rieske KO mouse fibroblasts, CellTiter-Glo, primary screen (AID 1508586;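 active = mean z-score across replicates of 1.96 or higher in either the MELAS or the Rieske mutant cell line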;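 also: z relative to plate mean and SD of compound and empty wells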). As to conditions: low glucose. For orientation: ATP-based viability assays read luminescence as a measure of living cells.
A short description of assay [4]: galactose survival enhancers in mitochondrial complex I cybrids – cell-based, galactose medium, ATP luminescence, primary screen (AID 1645843;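 active = z-score of at least 1.8 in each of two replicates, scored against plate mean and spread of sample wells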;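 also: positive z means more ATP and so rescue of galactose-driven cybrid death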). Conditions: complex I mutant cybrid cells, 72 h, stronger effect = higher value.
[5] abbreviates: stronger effect = lower value, cell number ratio, induced over uninduced.
Setting [6] is: measured here: relative caspase fold change +Dox/-Dox.
Where [7] appears, read: measured here: total cells with miR-34 induction, stronger effect = lower value.
Setting [8] is: measured here: total cells without miR-34 induction.

Regarding `O=C1Cc2c([nH]c3ccc(Br)cc23)-c2ncccc2N1`, the parasite load remaining in assay [1] is 39% (inactive). The viability in assay [1] was 165%. Moreover, the figures for the fold change in assay [2] (setting [5]) and in assay [2] (setting [6]) were 0.879 (inactive) and 0.672, respectively. Further, the cell count is 2970 in assay [2] (setting [7]) and 3380 in assay [2] (setting [8]). For the same compound, the z-score in assay [3] (MELAS cybrid survival, CellTiter-Glo 48 h, stronger effect = higher value) is 1.05 (inactive); in assay [3] (Rieske KO mouse fibroblast survival, CellTiter-Glo 72 h) it was -2.27.
As for `CCC(C)C(=O)OC1CC(O)C=C2C=CC(C)C(CCC(O)CC(O)CC(=O)O)C21` (stereo not drawn), the fold change in assay [2] (setting [5]) was 0.961 (inactive); in assay [2] (setting [6]), 1.91. The cell count in assay [2] (setting [7]) was found to be 10300; in assay [2] (setting [8]), 10800. Moreover, in assay [4], the z-score is 0.5 (inactive).
The like results for `CC(C)(C)NC(=O)C1CCC2C3CCC4NC(=O)C=C[C@]4(C)C3CC[C@]12C` (stereo partly drawn) were, in that order, 0.939 (inactive), 1.36, 8850, 9430 and 0.345 (inactive).
Regarding `CC(C)CC(NC(=O)C(O)C(N)Cc1ccccc1)C(=O)O` (stereo not drawn), the fold change in assay [2] (setting [5]) is 0.913 (inactive); in assay [2] (setting [6]), 1.61. Moreover, the cell count turned out to be 8460 in assay [2] (setting [7]) and 9270 in assay [2] (setting [8]). Besides, in assay [4], the z-score is 0.29 (inactive).
As for `C=CC1=C(C(=O)O)N2C(=O)C(NC(=O)C(=NOCC(=O)O)c3csc(N)n3)C2SC1` (stereo not drawn), the fold change in assay [2] (setting [5]) is 0.923 (inactive); in assay [2] (setting [6]) it was 0.894. Further, the results for the cell count in assay [2] (setting [7]) and in assay [2] (setting [8]) were 8710 and 9440, respectively. The z-score in assay [4] was 0.065 (inactive).
The like results for `CC(=O)[C@@]1(O)CCC2C3CC(C)C4=CC(=O)CC[C@]4(C)C3CC[C@@]21C` (stereo partly drawn) were, in that order, 0.817 (inactive), 0.742, 7720, 9450 and -0.04 (inactive).
In the case of `COCC1=C(C(=O)OC(C)OC(=O)OC(C)C)N2C(=O)C(NC(=O)C(=NOC)c3csc(N)n3)C2SC1` (stereo not drawn), the fold change is 0.946 (inactive) in assay [2] (setting [5]) and 1.68 in assay [2] (setting [6]). Besides, the cell count was determined as 9860 in assay [2] (setting [7]) and 10400 in assay [2] (setting [8]). Further, the z-score in assay [4] is 0.625 (inactive).
The like results for `Nc1ncnc2c1ncn2C1OC(CO)CC1O` (stereo not drawn) were, in that order, 0.896 (inactive), 2.91, 8910, 9950 and -0.825 (inactive).
On to `CC[C@]1(O)CC2CN(CCc3c([nH]c4ccccc34)[C@@](C(=O)OC)(c3cc4c(cc3OC)N(C)C3[C@@](O)(C(N)=O)C(O)[C@]5(CC)C=CCN6CC[C@]43C65)C2)C1` (stereo partly drawn), for which the figures for the fold change in assay [2] (setting [5]) and in assay [2] (setting [6]) were 0.722 (inactive) and 1.09, respectively. The cell count in assay [2] (setting [7]) was determined as 1070; in assay [2] (setting [8]) it was 1480. In addition, the z-score in assay [4] was -1.19 (inactive).
The like results for `C=CCC1C=C(C)CC(C)CC(OC)C2O[C@@](O)(C(=O)C(=O)N3CCCCC3C(=O)OC(C(C)=CC3CCC(O)C(OC)C3)C(C)C(O)CC1=O)C(C)CC2OC` (stereo partly drawn) were, in that order, 1.03 (inactive), 1.03, 5920, 5760 and 0.96 (inactive).
For `CN1C2CC(OC(=O)C(CO)c3ccccc3)CC1C1OC12` (stereo not drawn), the fold change was 0.901 (inactive) in assay [2] (setting [5]) and 2.66 in assay [2] (setting [6]). The cell count in assay [2] (setting [7]) is 9400; in assay [2] (setting [8]), 10400. In addition, in assay [4], the z-score is 0.87 (inactive).
The like results for `NC(C(=O)NC1C(=O)N2C(C(=O)O)=C(CSc3cn[nH]n3)CSC12)c1ccc(O)cc1` (stereo not drawn) (tested in a mixture with another compound) were, in that order, 0.899 (inactive), 1.68, 9710, 10800 and 0.555 (inactive).
The like results for `COC1C=CO[C@@]2(C)Oc3c(C)c(O)c4c(O)c(c5c(nc6cc(C)ccn65)c4c3C2=O)NC(=O)C(C)=CC=CC(C)C(O)C(C)C(O)C(C)C(OC(C)=O)C1C` (stereo partly drawn) were, in that order, 0.986 (inactive), 1.96, 9910, 10000 and 1.96 (active).
The like results for `CC1(C)SC2C(N=CN3CCCCCC3)C(=O)N2C1C(=O)O` (stereo not drawn) were, in that order, 0.941 (inactive), 1.42, 9640, 10200 and 0.33 (inactive).
For `C[C@]12CCC3c4ccc(O)cc4CCC3C1CCC2O` (stereo partly drawn), the fold change in assay [2] (setting [5]) was 1.11 (inactive); in assay [2] (setting [6]), 1.15. For the same compound, the cell count is 6850 in assay [2] (setting [7]) and 6160 in assay [2] (setting [8]). In assay [4], the z-score was 0.465 (inactive).
The like results for `CN1CC(=O)N2C(Cc3c([nH]c4ccccc34)C2c2ccc3c(c2)OCO3)C1=O` (stereo not drawn) were, in that order, 0.932 (inactive), 1.44, 6940, 7450 and 1.56 (inactive).
The like results for `COc1cc(C=Cc2ccc(O)cc2)cc(OC)c1` were, in that order, 0.943 (inactive), 1.26, 6760, 7170 and -1.52 (inactive).
As for `COCc1c(C(C)C)nc(C(C)C)c(C=CC(O)CC(O)CC(=O)O)c1-c1ccc(F)cc1` (stereo not drawn), the fold change in assay [2] (setting [5]) is 1.06 (inactive); in assay [2] (setting [6]), 2.76. Also, the results for the cell count in assay [2] (setting [7]) and in assay [2] (setting [8]) were 1210 and 1140, respectively. Besides, the z-score in assay [4] is -1.86 (inactive).
Regarding `CC(=O)OC1CC2CCC3C(CC[C@@]4(C)C3CC([N+]3(C)CCCCC3)C4OC(C)=O)[C@@]2(C)CC1N1CCCCC1` (stereo partly drawn), the fold change in assay [2] (setting [5]) is 0.934 (inactive); in assay [2] (setting [6]) it was 1.76. The cell count in assay [2] (setting [7]) came to 9160; in assay [2] (setting [8]), 9800. Also, in assay [4], the z-score is 0.43 (inactive).
Consider `CC=CC(=O)N(CC)c1ccccc1C`, for which the fold change in assay [2] (setting [5]) is 0.962 (inactive); in assay [2] (setting [6]), 1.8. Moreover, the figures for the cell count in assay [2] (setting [7]) and in assay [2] (setting [8]) were 9730 and 10100, respectively. The z-score in assay [4] is 0.595 (inactive).
As for `CC1COc2c(C3(N)CC3)c(F)cc3c(=O)c(C(=O)O)cn1c23` (stereo not drawn), the fold change in assay [2] (setting [5]) is 0.951 (inactive); in assay [2] (setting [6]), 1.6. Also, the cell count in assay [2] (setting [7]) came to 9830; in assay [2] (setting [8]), 10300. In addition, the z-score in assay [4] is 0.395 (inactive).
The like results for `O=C1C2CCCCC2C(=O)N1CCCCN1CCN(c2nsc3ccccc23)CC1` (stereo not drawn) were, in that order, 0.926 (inactive), 1.74, 7810, 8440 and -1.79 (inactive).
The like results for `CC[C@]1(O)CC2CN(CCc3c([nH]c4ccccc34)[C@@](C(=O)OC)(c3cc4c(cc3OC)N(C=O)C3[C@@](O)(C(=O)OC)C(OC(C)=O)[C@]5(CC)C=CCN6CC[C@]43C65)C2)C1` (stereo partly drawn) were, in that order, 0.746 (inactive), 1.38, 1340, 1800 and -1.05 (inactive).
On to `CC(C)(C)NC(=O)C1CC2CCCCC2CN1CC(O)C(Cc1ccccc1)NC(=O)C(CC(N)=O)NC(=O)c1ccc2ccccc2n1` (stereo not drawn), for which the fold change in assay [2] (setting [5]) is 1.12 (inactive); in assay [2] (setting [6]), 1.27. Further, the cell count in assay [2] (setting [7]) worked out at 4860; in assay [2] (setting [8]) it was 4350. Also, the z-score in assay [4] is -1.52 (inactive).
In the case of `O=C1NC(=O)c2c1c(-c1ccccc1)cc1[nH]c3ccc(O)cc3c21`, the fold change is 0.992 (inactive) and 1.16 (inactive) in assay [2] (setting [5]); 0.466 and 1.08 in assay [2] (setting [6]). Moreover, the cell count in assay [2] (setting [7]) was 2060 and 2860; in assay [2] (setting [8]) it was 2080 and 2470. Moreover, the z-score in assay [4] was -1.27 (inactive) and -0.655 (inactive).
